Active and inactive are the calls of the source. How the source made its calls: active means hit-call score of the fitted dose curve at least 0.9, where 1 is the maximum; inactive means score below 0.9.
Molecular target: human Zeta Chain of T Cell Receptor Associated Protein Kinase 70 (ZAP70), ZAP70 (gene 7535) (UniProt P43403)
Experiment: NVS_ENZ_hZAP70: NovaScreen (NVS) Enzymatic Assay for human Zeta Chain of T Cell Receptor Associated Protein Kinase 70 (ZAP70)
Method: NVS_ENZ_hZAP70 is a biochemical, single-readout assay that uses extracted gene-proteins in a cell-free assay. Measurements were taken 0 hour after chemical dosing in a 96-well plate.NVS_ENZ_hZAP70 is one of one assay component(s) measured or calculated from the NVS_ENZ_hZAP70 assay. It is designed to make measurements of enzyme activity, a form of enzyme reporter, as detected with fluorescence intensity signals by Fluorescence and electrophoretic mobility shift technology.Data from the assay component NVS_ENZ_hZAP70 was analyzed into 1 assay endpoint. This assay endpoint, NVS_ENZ_hZAP70, was analyzed in the positive analysis fitting direction relative to DMSO as the negative control and baseline of activity. Using a type of enzyme reporter, loss-of-signal activity can be used to understand changes in the enzymatic activity as they relate to the gene ZAP70. Furthermore, this assay endpoint can be referred to as a primary readout, because this assay has produced multiple assay endpoints where this one serves a enzymatic activity function. To generalize the intended target to other relatable targets, this assay endpoint is annotated to the kinase intended target family, where the subfamily is non-receptor tyrosine kinase. […]

human Zeta Chain of T Cell Receptor Associated Protein Kinase 70 (ZAP70), ZAP70 (gene 7535), sequence (P43403 whole entry, looked up): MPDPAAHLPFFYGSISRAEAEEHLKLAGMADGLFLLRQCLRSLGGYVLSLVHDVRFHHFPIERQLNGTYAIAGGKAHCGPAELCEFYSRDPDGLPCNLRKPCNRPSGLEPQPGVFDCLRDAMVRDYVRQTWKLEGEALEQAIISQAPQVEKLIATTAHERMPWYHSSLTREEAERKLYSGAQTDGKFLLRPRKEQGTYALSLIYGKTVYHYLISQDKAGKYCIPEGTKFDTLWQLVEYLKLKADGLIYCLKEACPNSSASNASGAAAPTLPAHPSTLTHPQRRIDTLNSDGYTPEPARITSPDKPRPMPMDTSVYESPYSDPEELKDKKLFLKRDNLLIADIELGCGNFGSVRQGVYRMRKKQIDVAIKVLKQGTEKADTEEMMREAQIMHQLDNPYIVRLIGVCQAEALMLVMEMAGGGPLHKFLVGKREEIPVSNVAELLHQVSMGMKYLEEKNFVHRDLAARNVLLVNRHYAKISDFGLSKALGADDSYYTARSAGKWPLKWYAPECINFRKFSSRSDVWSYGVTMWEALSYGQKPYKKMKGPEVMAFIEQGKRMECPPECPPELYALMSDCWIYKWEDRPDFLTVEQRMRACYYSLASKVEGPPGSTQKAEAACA

| SMILES | AC50 | outcome |
| --- | --- | --- |
| O=S(=O)(O)C(F)(F)C(F)(F)C(F)(F)C(F)(F)C(F)(F)C(F)(F)C(F)(F)C(F)(F)F | 12.3 µM (active) |  |
| O=C(O)C(F)(F)C(F)(F)C(F)(F)C(F)(F)C(F)(F)C(F)(F)C(F)(F)F |  | inactive |

— PubChem BioAssay AID2283218 (EPA ToxCast)
